Screening results (PubChem BioAssay)
Sampled rows, rich in hits. Any-hit rate of the full collection: about 1.9%.
dFosB activator: enhances mouse delta FosB homodimer DNA binding | P13346 | purified delta FosB, TAMRA-CDK5 oligo fluorescence polarization; percent of positive-control signal above neutral wells | activation, % at 25 µM | 340,000 compounds, 0.99% hits | AID 493131;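 active = mean activation above about 17%, with every replicate also reaching it, limit read from the data, passing the limit was not always enough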
Target sequence (P13346 whole entry, looked up): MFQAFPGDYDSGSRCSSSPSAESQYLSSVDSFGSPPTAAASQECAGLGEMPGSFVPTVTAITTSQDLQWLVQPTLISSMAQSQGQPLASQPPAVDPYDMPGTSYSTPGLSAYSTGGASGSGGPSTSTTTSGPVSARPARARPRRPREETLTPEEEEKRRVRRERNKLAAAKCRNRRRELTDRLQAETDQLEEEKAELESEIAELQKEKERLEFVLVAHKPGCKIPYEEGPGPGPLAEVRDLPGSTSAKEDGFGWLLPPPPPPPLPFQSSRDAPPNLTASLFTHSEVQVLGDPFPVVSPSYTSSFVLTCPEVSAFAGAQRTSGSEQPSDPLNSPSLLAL
p47phox inh: p47phox (human) inhibition | p47phox/p22phox peptide binding, fluorescence polarization, 2 h | inhibition, % at 24.7 µM | 220,000 compounds, 0.53% hits | AID 1274;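 active = inhibition above about 30%, limit read from the data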;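 note: 0% = p47phox with labelled peptide and 100% = labelled peptide alone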
14-3-3 Bad inh: disrupts binding of bovine 14-3-3 zeta to phospho-Bad peptide. AID 781. P63103. inhibition, % at 21.7 µM. TR-FRET 14-3-3zeta/Dy647-pBad peptide displacement, 1 h. 220,000 compounds, 0.71% hits;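 active = inhibition above about 70%, limit read from the data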;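 note: 0% = full 14-3-3 plus peptide FRET controls and 100% = background without 14-3-3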
Target sequence (P63103 whole entry, looked up): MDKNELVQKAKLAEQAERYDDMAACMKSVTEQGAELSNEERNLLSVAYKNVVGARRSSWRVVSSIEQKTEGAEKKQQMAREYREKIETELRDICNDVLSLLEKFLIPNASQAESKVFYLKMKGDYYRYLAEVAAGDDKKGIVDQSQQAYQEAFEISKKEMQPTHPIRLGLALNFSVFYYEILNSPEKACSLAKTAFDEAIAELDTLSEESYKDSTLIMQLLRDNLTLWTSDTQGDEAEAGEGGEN
HMGR II inh: inhibitors of class II HMG-CoA reductase from Enterococcus faecalis | purified E. faecalis HMGR, NADPH absorbance 340 nm kinetic | inhibition, % at 10 µM | 190,000 compounds, 0.41% hits;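 active = inhibition above a set limit, the median over all tested compounds plus 3 SD, cut at about 9.5% in these data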;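 note: enzyme runs in reverse so mevalonate oxidation gives rising NADPH absorbance; 0% = complete reaction with DMSO and 100% = background rate lacking mevalonate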
An asterisk follows results filed as active; [ ] = dose if it differs, or a comment.

Results for C#CCOCCOCCOCCNc1nc(N2CCN(C(=O)Cn3cc(CCCCN)nn3)CC2)nc(N2CCN(C(=O)[C@H]([C@@H](C)CC)n3cc(CCCN=C(N)N)nn3)CC2)n1 ?
dFosB activator: 6

Results for COc1cc2c3nnc(-c4ccc(F)cc4)c-3cn(Cc3ccccc3)c2cc1OC ?
dFosB activator: 19*; p47phox inh: -14; 14-3-3 Bad inh: 11; HMGR II inh: -10

Results for Cc1[nH]nc(N2CCCCC2)c1[N+](=O)[O-] ?
dFosB activator: 2; p47phox inh: -27; 14-3-3 Bad inh: 7; HMGR II inh: -1

Results for CC1(C(=O)NCCN2CCOCC2)C=CC2(CCCCC2)N1C(=O)c1ccccc1 (stereo not drawn) ?
dFosB activator: -2; p47phox inh: -6; 14-3-3 Bad inh: -7; HMGR II inh: 9.7*

Results for CN(C)c1ccc(CNCCC2CCOC(C)(C)C2)cc1 (stereo not drawn) ?
p47phox inh: -11; 14-3-3 Bad inh: 92*; HMGR II inh: -7

What do the screens show for `COc1ccccc1OCCn1cc(/C=C(\C#N)C(=O)NCc2ccco2)c2ccccc21`?
dFosB activator: 0; p47phox inh: -41; 14-3-3 Bad inh: -24; HMGR II inh: -3

How did CCCn1c(=O)[nH]c(=O)c2c1nc(-c1ccc(OC(F)F)cc1)n2CCN1CCOCC1 do in these assays?
dFosB activator: -1; p47phox inh: -87; 14-3-3 Bad inh: 36; HMGR II inh: 1

Results for O=C(COc1ccc([N+](=O)[O-])cc1)Nc1ccc(C(=O)Nc2ccccc2C(=O)O)cc1 ?
dFosB activator: 3; p47phox inh: 48*; 14-3-3 Bad inh: 12; HMGR II inh: 3

How did Cc1ccc2c(c1)C1C=CCC1C(C(=O)O)N2 (stereo not drawn) do in these assays?
p47phox inh: 6; 14-3-3 Bad inh: 86*[fluorescence artefact?]; HMGR II inh: 3

How did O=c1cc2c(=O)oc3cc(O)c(O)oc3c2c(O)c1O do in these assays?
dFosB activator: -18; p47phox inh: -17; 14-3-3 Bad inh: 89*

What do the screens show for `CC(C)C[C@H]1CN([C@@H](CC(C)C)CN2CCCC2CN2C(=S)NC[C@@H]2Cc2ccc(O)cc2)C(=S)N1CC1CCCCC1` (stereo partly drawn)?
dFosB activator: 1

What do the screens show for `Cc1ccc(OCCCCn2ccnc2)c([N+](=O)[O-])c1`?
dFosB activator: -6; p47phox inh: 9; 14-3-3 Bad inh: 29; HMGR II inh: -5

What do the screens show for `CC1CCCN(CCOCCOc2ccc(Br)cc2Cl)C1` (stereo not drawn)?
dFosB activator: 11; p47phox inh: -6; 14-3-3 Bad inh: 5; HMGR II inh: -3

What do the screens show for `COc1ccc2sc(N3C(=O)CC(Cc4cccc(C)c4)C3=O)nc2c1` (stereo not drawn)?
dFosB activator: -2; p47phox inh: -5; 14-3-3 Bad inh: 88*; HMGR II inh: -1

What do the screens show for `CCOC(=O)CSc1n[nH]c(NC(=O)c2ccc(F)cc2)n1`?
dFosB activator: -1; p47phox inh: -6; 14-3-3 Bad inh: -12; HMGR II inh: 0

How did Cc1cc(N/N=C/c2ccccc2)nc(NCc2ccccc2)n1 do in these assays?
dFosB activator: 38*; p47phox inh: -24; 14-3-3 Bad inh: 5; HMGR II inh: -5

What do the screens show for `O=C(CCc1nnc(CCCc2ccccc2)o1)NCCc1ccccc1`?
dFosB activator: -2; p47phox inh: -8; 14-3-3 Bad inh: -10; HMGR II inh: 15*

How did COc1ccc(C)cc1NC(=O)Nc1cccc(C)c1 do in these assays?
dFosB activator: 0; p47phox inh: 0; 14-3-3 Bad inh: 2; HMGR II inh: 5

Results for O=C(COC(=O)CNC(=O)c1cccs1)Nc1ccccc1C(F)(F)F ?
dFosB activator: -3; p47phox inh: -5; 14-3-3 Bad inh: -2; HMGR II inh: -1

What do the screens show for `COc1ccc(/C=N/Nc2nccnc2Cl)cc1`?
dFosB activator: -2; p47phox inh: -14; 14-3-3 Bad inh: 9; HMGR II inh: -4

How did COCCn1nnnc1C(c1ccc(Cl)cc1)N1CCSCC1 (stereo not drawn) do in these assays?
dFosB activator: -3; p47phox inh: -3; 14-3-3 Bad inh: 75*; HMGR II inh: -1

Results for O=c1cc(NC2CCCCC2)c2ccccc2o1 ?
dFosB activator: 1; p47phox inh: -8; 14-3-3 Bad inh: 2; HMGR II inh: -6

Results for COc1ccccc1CC(=O)Nc1ccccc1O ?
dFosB activator: -3; p47phox inh: -8; 14-3-3 Bad inh: -9; HMGR II inh: 7

How did CCCCC(=O)N(c1ccc(C)c(C)c1)C1C=CS(=O)(=O)C1 (stereo not drawn) do in these assays?
dFosB activator: 0; p47phox inh: 3; 14-3-3 Bad inh: 93*; HMGR II inh: -4

Results for CCN(CC)CCOC(=O)c1ccc(N/C=C(/C#N)c2nc(-c3ccc4c(c3)OCO4)cs2)cc1 ?
dFosB activator: 93*; p47phox inh: -7; 14-3-3 Bad inh: 38

Results for COC(=O)c1ccc(-c2nc(CN3CCC(C(=O)N4CCOCC4)CC3)c(C)o2)cc1 ?
dFosB activator: 0

Results for O=C(O)CC(=O)Nc1cc(Cl)ccc1O ?
dFosB activator: -2; p47phox inh: -15; 14-3-3 Bad inh: 0; HMGR II inh: -4

Results for Cn1c(Cc2ccccc2)nnc1SCC(=O)N1CCOCC1 ?
dFosB activator: -1; p47phox inh: 83*; 14-3-3 Bad inh: 12; HMGR II inh: 0

What do the screens show for `Cc1cc(N/N=C/c2ccccc2F)nc(NCc2ccccc2)n1`?
dFosB activator: 6; p47phox inh: -17; 14-3-3 Bad inh: -10

How did CCN1CCN(c2ccc(Nc3ccnc4ccccc34)cc2)CC1 do in these assays?
dFosB activator: 36*

Results for COc1ccccc1CN1CC(C(=O)NCCN2CCNC2=O)CCC1=O (stereo not drawn) ?
dFosB activator: -4

What do the screens show for `CC(C)CN1CCN(Cc2nc(C(C)C)cs2)CC1CCO` (stereo not drawn)?
dFosB activator: -6; p47phox inh: -4; 14-3-3 Bad inh: 0; HMGR II inh: 11*

Results for COc1ccc(C(=O)NNC(=O)C(C)NC(=O)c2ccccc2NC(=O)c2ccco2)cc1 (stereo not drawn) ?
dFosB activator: 4; p47phox inh: 3; 14-3-3 Bad inh: 4; HMGR II inh: 0

Results for Cc1cc(N/N=C/c2ccc(Cl)cc2)nc(NCc2ccccc2)n1 ?
dFosB activator: 53*; p47phox inh: -17; 14-3-3 Bad inh: -3; HMGR II inh: 2

Results for COc1cc(/C=C2/NC(=O)NC2=O)cc(Br)c1OCc1cccc(C(=O)O)c1 ?
dFosB activator: -2; p47phox inh: -19; 14-3-3 Bad inh: -11; HMGR II inh: 3

What do the screens show for `COc1cc2cc(C(=O)O)n(C)c2c(OC)c1OC`?
dFosB activator: -1; p47phox inh: 60*; 14-3-3 Bad inh: 0; HMGR II inh: 0

How did Cc1ccc(SCc2nc3ccccc3n2CC(=O)Nc2ccccc2)cc1 do in these assays?
dFosB activator: 0; p47phox inh: -191; 14-3-3 Bad inh: -3; HMGR II inh: -4

What do the screens show for `Nc1ccc(C2=Nc3cccc4cccc(c34)N2)cc1`?
dFosB activator: 41*; p47phox inh: 15; 14-3-3 Bad inh: 9; HMGR II inh: -3
